Broadly, the AC50 is the midpoint of the concentration-response curve, whichever way the signal moves.

This note sets out measurements from PubChem BioAssay AID1851 (National Center for Advancing Translational Sciences (NCATS), 2009).

Values joined by “and” are separate entries in the source; they are usually repeats but may differ in a detail not shown here. Identical values can stand only once. Screen size: about 16,000 compounds; about 4,000 (25%) were called active. Inconclusive results (about 26%) are left out. Calls come from the whole dose curve; as a rule, active = well fitted curve in the direction sought with a large enough effect; inconclusive = small, poorly fitted or top-dose-only effect, or effect the other way; inactive = no such curve, though single readings can be large or run the other way. Only a sample is shown. A structure can be active in one record and inactive in another.
% is set by controls: 0 for no effect and ±100 for the full control effect.

The test deals with Cytochrome P450 2C9 (Homo sapiens) (UniProt P11712). Put plainly: Cytochrome panel assay with activity outcomes. The following applies: recombinant CYP, pro-luciferin dealkylation, luminescence, p450-cyp2c9; series mostly up to 57.1 µM.
Sequence of Cytochrome P450 2C9 (Homo sapiens) (P11712 whole entry, looked up): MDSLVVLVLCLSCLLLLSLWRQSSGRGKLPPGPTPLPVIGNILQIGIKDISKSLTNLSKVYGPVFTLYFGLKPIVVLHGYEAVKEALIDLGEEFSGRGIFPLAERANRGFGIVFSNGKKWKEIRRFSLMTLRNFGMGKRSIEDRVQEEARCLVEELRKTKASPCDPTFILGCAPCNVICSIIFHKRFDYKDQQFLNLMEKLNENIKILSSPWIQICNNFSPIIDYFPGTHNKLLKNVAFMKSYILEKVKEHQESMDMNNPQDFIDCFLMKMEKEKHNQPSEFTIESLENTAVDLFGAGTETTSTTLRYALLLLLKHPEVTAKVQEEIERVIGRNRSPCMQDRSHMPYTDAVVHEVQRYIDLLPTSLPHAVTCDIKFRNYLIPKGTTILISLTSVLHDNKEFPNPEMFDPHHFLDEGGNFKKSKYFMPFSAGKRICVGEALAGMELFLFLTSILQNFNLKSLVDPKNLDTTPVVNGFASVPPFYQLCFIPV
As for `CN1C(=O)CCS(=O)(=O)[C@@H]1c1ccc(Cl)cc1`, the activity, negative = inhibition entry is “inactive”.
For `CC(=O)c1ccc2c(c1)N(CCCN(C)C)c1ccccc1S2`, the activity, negative = inhibition entry is “inactive”.
On the same count and under the same terms, to `CN=C(NC#N)NCCSCc1nc[nH]c1C` belongs “inactive”; to `CC[C@]1(c2cccc(O)c2)CCCCN(C)C1`, “inactive”.
For `CC1=NN=C(c2ccc(N)cc2)c2cc3c(cc2C1)OCO3`, the AC50 result is “inactive and 1.26 µM (active)”.
Same read-out and setting: as for `CCCc1nc2ccccc2c(=O)n1-c1ccc(OC)cc1`, the figure is 25.1 µM (active).
For the compound `COc1cc2c(cc1OC)[C@]13CC[N@+]4(C)CC5=CCO[C@H]6CC(=O)N2[C@@H]1[C@@H]6[C@@H]5C[C@]34O`, the activity, negative = inhibition is -6.22% [at 11.4 µM] (inactive).
For the compound `O=C(c1ccco1)N1CCC[C@@]2(CCN(Cc3ccncc3)C2)C1`, the AC50 is 3.16 µM (active).
For the compound `O=C(O)C(C(=O)O)P(=S)(S)c1ccccc1` (configuration not stated), the activity, negative = inhibition was 4.02% [at 11.4 µM] (inactive).
The same measure, in the same setting: to `CC(C)[C@]1(O)[C@@H](OC(=O)c2ccc[nH]2)[C@]2(O)[C@@]3(C)C[C@@]4(O)O[C@@]5([C@H](O)[C@@H](C)CC[C@]35O)[C@]2(O)[C@]41C` belongs 13.6% [at 11.4 µM] (inactive).
Turning to `CCCCc1nc2ccccc2c(=O)n1-c1ccccc1[N+](=O)[O-]`, the AC50 was 11.2 µM (active).
The same measure, in the same setting: to `CSC([N-]/N=C/c1cccc(C)n1)=[S]=[Cu].CS[C@H]([S-])[N-]/N=C/c1cccc(C)n1` belongs 0.251 µM (active).
With `Cc1cc(Cc2cc(C)c(N)cc2N)c(N)cc1N`, the activity, negative = inhibition was -2.47% [at 11.4 µM] (inactive).
In the case of `c1ccc(N2CC[C@@]3(CCCNC3)C2)cc1`, the activity, negative = inhibition entry is “inactive”.
Regarding `N[C@@H](CSC1c2ccccc2-c2ccccc21)C(=O)O`, the activity, negative = inhibition was -21.1% [at 11.4 µM] (inactive).
Still for that read-out and setting: to `C[C@@H](Cc1cccc(C(F)(F)F)c1)NCCCc1ccccc1` belongs “inactive”.
Turning to `C[C@H](CN(C)C)C(C#N)(c1ccccc1)c1ccccc1`, the activity, negative = inhibition was -0.348% [at 11.4 µM] (inactive).
As for `Oc1ccc2c3c1O[C@H]1c4[nH]c5ccccc5c4C[C@]4(O)[C@H](C2)N(CC2CC2)CC[C@@]314`, the AC50 is 25.1 µM (active).
For the compound `Oc1ccc2c3c1O[C@@H]1c4[nH]c5c(c4C[C@@]4(O)[C@@H](C2)N(CC2CC2)CC[C@]314)C[C@]1(O)[C@@H]2Cc3ccc(O)c4c3[C@@]1(CCN2CC1CC1)[C@H]5O4`, the activity, negative = inhibition entry was “inactive”.
Regarding `O=NN(Cc1ccc(Cl)cc1)[C@@H](C(=O)O)c1ccccc1`, the activity, negative = inhibition was -22.5% [at 11.4 µM] (inactive).
With `Cc1ccc(N2C(=O)/C(=C/c3ccc(CN(CCC#N)S(C)(=O)=O)o3)C(=O)NC2=S)cc1C`, the AC50 was 12.6 µM (active).
As for `O=C(C1CC(=O)N(C2CCCC2)C1)N1CCC2(CC1)OCCO2` (configuration not stated), the activity, negative = inhibition entry is “inactive”.
Turning to `C=CCN1C[C@H](C)N([C@H](c2ccc(C(=O)N(CC)CC)cc2)c2cccc(O)c2)C[C@H]1C`, the AC50 is 3.98 µM (active).
For `Cc1cccc(NC(=S)NC2CC3CCCC(C2)N3Cc2cccs2)c1` (configuration not stated), the activity, negative = inhibition result was “inactive”.
As to `CNC(=S)NC1CC2CCCC(C1)N2CC(C)C` (configuration not stated), the activity, negative = inhibition entry is “inactive”.
For `COC1=C(C)C(=O)c2c(c(COC(N)=O)c3n2C[C@@H]2[C@@H]3N2C)C1=O` (some centres not stated), the activity, negative = inhibition was -23.6% [at 11.4 µM] (inactive).
The same measure, in the same setting: to `CNC[C@H](O)c1ccc(O)c(OC)c1` belongs “inactive”; to `O=C(O)Cc1cnc[nH]1`, “inactive”; to `CCCN(CCC)[C@@H]1CCc2c(OC)cccc2[C@@H]1C`, “inactive”.
With `COc1cc2c(c(OC)c1OC)-c1ccc(O)c(=O)cc1[C@H](N)CC2`, the activity, negative = inhibition result is “inactive”.
Regarding `O=C1OC(=O)[C@@H]2[C@@H]1[C@@H]1CC[C@H]2O1`, the activity, negative = inhibition result was “inactive”.
As for `O=c1cccc2n1CC1CNC[C@H]2C1`, the activity, negative = inhibition entry was “inactive”.
As for `c1ccc2c([C@@H]3CCN(CCN4CCOCC4)C3)c[nH]c2c1`, the activity, negative = inhibition is -7.99% [at 11.4 µM] (inactive).
Still for that read-out and setting: to `CC1=CC(=O)C2=C(C)C[C@@H](O)[C@@H]3[C@@H](OC(=O)[C@H]3C)[C@H]12` belongs “inactive”; to `CN(C)C(=O)Oc1cc(OC(=O)N(C)C)cc([C@@H](O)CNC(C)(C)C)c1`, “inactive”; to `C[N+]1([O-])[C@H]2CC[C@H]1CC(OC(=O)[C@@H](CO)c1ccccc1)C2` (some centres not stated), 3.51% [at 11.4 µM] (inactive).
As to `C[C@H](NC(C)(C)C)C(=O)c1cccc(Cl)c1`, the activity, negative = inhibition entry was “inactive”.
In the case of `CC(C)(C)CC(=O)NC(=S)Nc1ccccc1C(F)(F)F`, the AC50 was 2.51 µM (active).
Consider `C=C[C@]12CN(C)[C@H]3C1[C@@]1(C(=O)Nc4ccccc41)[C@H]1C[C@H]2[C@H]3CO1`, for which the activity, negative = inhibition is -13.2% [at 25.6 µM] (inactive).
On the same count and under the same terms, to `C[C@H]1[C@H](NC(=O)/C(=N/OC(C)(C)C(=O)O)c2csc(N)n2)C(=O)N1S(=O)(=O)O` (stereo in doubt) belongs 14% [at 25.6 µM] (inactive).
On the same count and under the same terms, as for `O=C(O)c1cc(N=Nc2ccc([As](=O)(O)O)cc2)ccc1O`, the figure is 11.3% [at 11.4 µM] (inactive); as for `C[C@H](N)[C@@H](O)c1ccccc1`, “inactive”.
For the compound `CS(=N)(=O)CC[C@@H](N)C(=O)O` (some centres not stated), the activity, negative = inhibition result is “inactive”.
Consider `CCN1C[C@]2(C)CC[C@H](OC)[C@@]34[C@@H]2[C@H](OC(C)=O)[C@]2(OCO[C@@]25C[C@@H](OC)[C@@H]2C[C@@]3(O)[C@H]5[C@@H]2OC)[C@H]14`, for which the activity, negative = inhibition result is “inactive”.
Still for that read-out and setting: to `C[C@]12CC[C@@H]3[C@H](CCC4=CC(=O)CC[C@]43C)[C@]1(O)CC[C@@]2(O)C(=O)CO` belongs -5.6% [at 11.4 µM] (inactive); to `CCCN(CCC)[C@@H]1CCc2cccc(O)c2C1`, “inactive”.
Regarding `c1ccc2c(c1)Sc1ccccc1N2C[C@H]1CN2CCC1CC2`, the activity, negative = inhibition is 8.95% [at 11.4 µM] (inactive).
On the same count and under the same terms, to `CN1CC[C@@]2(CCCN(C(=O)Oc3ccccc3)C2)C1` belongs “inactive”; to `C/C=C1\C[C@H](C)[C@@](O)(CO)C(=O)OCC2=CCN3CC[C@@H](OC1=O)[C@@H]23`, “inactive”.
For the compound `CCNC(=O)O/N=C(\C)c1sc(-c2ccccc2)nc1C`, the AC50 was 8.91 µM (active).
On to `CCCN(CCC)[C@H]1CCc2c(F)ccc(O)c2C1`, for which the activity, negative = inhibition entry is “inactive”.
`CC(=O)[C@@H]1CC[C@@H]2[C@@H]3CC=C4C[C@H](OS(=O)(=O)O)CC[C@@]4(C)[C@H]3CC[C@]21C`: the activity, negative = inhibition result was “inactive”.
Same read-out and setting: to `CCC(=O)O[C@@](Cc1ccccc1)(c1ccccc1)[C@@H](C)CN(C)C` belongs “inactive”; to `Cn1ccnc1`, “inactive”.
The same measure, in the same setting: to `O=c1[nH]oc2c1CCNC2` belongs “inactive”; to `c1ccc2nc(N3CCNCC3)ccc2c1`, “inactive”.
The same measure, in the same setting: to `NNC(=O)c1ccc(O)cc1` belongs “inactive”; to `C[C@H](N)Cc1c[nH]c2ccc(OCc3cccs3)cc12`, “inactive”.
Regarding `CC(C)c1ccc2c(c1)c(SC(C)(C)C)c(CC(C)(C)C(=O)O)n2Cc1ccc(Cl)cc1`, the AC50 is 6.31 µM (active).
Consider `C(#CCN1CCCC1)CN1CCCC1`, for which the activity, negative = inhibition entry is “inactive”.
In the case of `CCCN1CCC[C@@H]2Cc3nc(N)ncc3C[C@H]21`, the activity, negative = inhibition result is “inactive”.
On the same count and under the same terms, to `N=C1c2ccccc2CN1NC(=O)c1ccc(Cl)cc1` belongs “inactive”.
Consider `COc1cc(N)c(Cl)cc1C(=O)N[C@@H]1CN2CCC1CC2`, for which the AC50 is 12.6 µM (active).
In the case of `CN1CCc2cc(O)cc3c2[C@H]1Cc1ccc(O)c(O)c1-3`, the activity, negative = inhibition entry is “inactive”.
Still for that read-out and setting: as for `CN(C(=O)Cc1ccccc1)[C@H](CN1CCCC1)c1ccccc1`, the entry is “inactive”.
For the compound `COc1cc2c(cc1OC)[C@@]13CCN4CC5=CCO[C@H](CC(=O)O)[C@@H]([C@H]1N2)[C@H]5C[C@H]43`, the activity, negative = inhibition is -2.18% [at 11.4 µM] (inactive).
Turning to `COCC(=O)N1CCC2(CCCN(Cc3ccncc3)C2)CC1`, the AC50 was 5.01 µM (active).
On to `Cc1ccccc1-c1nc(CS(=O)CC(=O)N2CCC3(CC2)OCCO3)c(C)o1` (configuration not stated), for which the concentration at half-maximal activity (AC50) was 5.01 µM (active).
With `Oc1ccc2c3c1O[C@H]1c4[nH]c5c(c4C[C@@]4(O)[C@@H](C2)N(CC2CC2)CC[C@]314)C[C@]1(O)[C@H]2Cc3ccc(O)c4c3[C@@]1(CCN2CC1CC1)[C@@H]5O4`, the activity, negative = inhibition entry is “inactive”.
On the same count and under the same terms, to `CC[C@@]1(c2ccc(N)cc2)CCC(=O)NC1=O` belongs “inactive”.
Consider `O=C(Nc1cccc(F)c1)N1CC2(CCN(C(=O)Oc3ccccc3)CC2)C1`, for which the activity, negative = inhibition result was “inactive”.
Take `C(=NC12CN3CN(CN(C3)C1)C2)c1cccs1`: the activity, negative = inhibition entry is “inactive”.
Same read-out and setting: as for `C[C@@]12CC[C@H](O)C[C@@H]1CC[C@H]1[C@@H]2C[C@@H](O)[C@]2(C)[C@@H](C3=CC(=O)OC3)CC[C@]12O`, the entry is “inactive”; as for `C[C@H](N[C@@H](C)CCc1ccccc1)[C@H](O)c1ccc(O)cc1`, “inactive”; as for `NCCCN1CCN(c2ccccc2)CC1`, 3.16% [at 11.4 µM] (inactive).
`O=c1[nH]c(=O)n([C@H]2C[C@H](O)[C@H](CO)O2)cc1/C=C\Br`: the activity, negative = inhibition entry was “inactive”.
On the same count and under the same terms, to `NCCP(=O)(O)O` belongs 4.14% [at 11.4 µM] (inactive).
